Experimental data: the supplement of paper PMC3334620
In all, about 33,000 sequences were measured (“E-score (-0.5 to 0.5)”: median about -0.035, highest 2% from about 0.34 on). The sample as a whole holds a higher share of the highest values than the screen did.

Each sequence was assayed against T1, Mot3 (UniProt P54785) (assay: PBM E-score (8-mer binding enrichment) (E-score (-0.5 to 0.5)); higher = stronger / more preferred TF binding). Conditions: protein concentration: 200 nM; construct: GST-full length.
T1 sequence: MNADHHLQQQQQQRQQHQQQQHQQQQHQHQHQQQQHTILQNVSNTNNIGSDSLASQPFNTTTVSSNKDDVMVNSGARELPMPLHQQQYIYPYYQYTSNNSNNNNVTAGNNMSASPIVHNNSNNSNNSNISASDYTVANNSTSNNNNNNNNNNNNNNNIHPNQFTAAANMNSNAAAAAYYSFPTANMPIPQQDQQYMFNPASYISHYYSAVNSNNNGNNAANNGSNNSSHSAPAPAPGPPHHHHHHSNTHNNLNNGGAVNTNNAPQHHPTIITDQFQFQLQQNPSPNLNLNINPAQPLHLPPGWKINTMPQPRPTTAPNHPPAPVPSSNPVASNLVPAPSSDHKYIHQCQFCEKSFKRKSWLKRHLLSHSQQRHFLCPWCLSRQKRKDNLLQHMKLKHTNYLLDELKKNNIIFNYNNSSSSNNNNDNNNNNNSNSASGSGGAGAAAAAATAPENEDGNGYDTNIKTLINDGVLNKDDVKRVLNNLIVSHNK
Experimental: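 Universal 'all 10-mer' protein binding microarrays (Agilent AMADID 015681) probed with GST-tagged S. cerevisiae TFs (full-length or DBD) made by in vitro transcription/translation (PURExpress), about 100-200 nM. Bound TF was detected with fluorescent anti-GST. Each ungapped 8-mer (which stands for itself and its reverse complement) is scored by the PBM enrichment score (E-score), a modified Wilcoxon-Mann-Whitney statistic from -0.5 to +0.5, computed with the Universal PBM Analysis Suite. Scale: above 0.35 generally sequence-specific binding.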

Sequence	PBM E-score
AGGTGTAA	0.26
ACATGTCA	0.319
GACCTGAA	-0.107
ATGGAACG	0.0262
ACACAGGA	0.295
AGGGTCAA	-0.0327
GGTGTATA	0.0111
CACAGCTC	0.0935
CCAGGGGA	-0.363
ACACTTAC	0.188
CGGCACGA	0.00099
CTGCAGGA	0.291
AAGAACGC	0.0817
GGATTAGA	-0.13
AGGCACTG	0.483
GAGGCACC	0.463
CTAGATAC	-0.0863
CACAGGCG	0.277
CATCAGGG	-0.0517
CCGGTACG	-0.199
CCAAGGAA	0.254
GTTTCCAA	-0.12
ATAAGGCA	0.46
CGGCACAC	-0.21
ACAACATG	0.359
ATTGCCTA	0.482

Sequence	PBM E-score
CGGGCAAA	0.0704
TATTTAGA	0.184
AAAGGATA	-0.0444
AGAAGGAA	0.382
AGTTATAA	0.163
GCACAGTA	-0.0809
CTGCCTGA	0.223
AACCCACA	0.0686
CGACAGGA	0.0979
GACCTGCA	-0.0447
AGAGTTTC	-0.198
GTACATAA	0.306
GCTGCAAC	-0.242
AAGGCAGA	0.0903
AGTGTCGC	-0.0232
ACCTACAC	0.258
TACACCGA	0.0164
ATATGTGA	0.197
CACGTAAA	0.339
ATATACAC	0.358
AAAAGGAC	0.171
ACAGGCGC	0.371
ATAAGGCC	-0.142
AGTTCCTA	0.433
ACGTGTCG	0.24
CGAATGAC	0.186

Sequence	PBM E-score
AAGGTAGT	-0.0675
TCAAGGGA	-0.213
ATGGATTG	0.0625
AGCCTAAA	0.178
ACAATGGT	-0.058
CAGGAACA	0.449
CGCAGGCA	0.482
AAAGGAGA	-0.0548
AATAACAG	0.254
GCTCCCCC	-0.288
AGTGTGTA	0.247
TACACACA	0.385
AATAAGGA	0.0872
ACAGGCAT	0.409
AAGGCACT	0.486
ACATGACA	0.343
CATGTAAA	0.436
GTGTAATA	0.375
ATCGGCAT	-0.0895
AGGGACTG	-0.226
GCGTCCCC	-0.362
CTTATGTA	0.342
CTGCTGCA	-0.0263
CTCTGTAA	0.133
CTTAGGTA	0.139
ACAACGAT	0.155

Sequence	PBM E-score
CATTTACG	0.201
AACTAAGA	0.0799
TAGCCAGA	-0.0655
CAGGTACC	0.434
AACCTGAG	-0.0479
CAAGCGTC	-0.0912
CATGTTAG	0.332
TTAAGGAA	0.398
GGGGGGAC	-0.254
AAGGCAAC	0.487
GCGTGTGA	0.177
AGAAGTGG	-0.199
GTGTGTAA	0.394
ATGCCTTG	0.267
ATTTACTC	0.159
TATTAACA	0.359
ACTGTAAT	0.169
CCCGTGGA	-0.314
ACACTACC	-0.089
CACAGGTA	0.352
AGGCATCG	0.404
CAATTACG	0.26
CTATGTAC	0.378
CTTAACAC	0.333
AATTTCCG	-0.0949
CGTGTTGC	0.242

Sequence	PBM E-score
GCGCCAGC	0.128
ACTGAGGC	-0.119
CAAAGGCC	-0.151
CGAAGGAA	0.39
CTTACCTA	0.175
GCGTGGAA	-0.104
ACATGATG	0.241
ACCTGACA	0.105
GATTACGC	0.23
CTACTCGA	0.0146
CTCCAAAA	-0.179
CTATGTTA	0.329
GCACCTCC	-0.215
AGCTACAT	0.145
CTAAGGAC	-0.231
ATGCGTGG	-0.214
CTGCAGGC	0.406
AAACGCAC	0.0986
ACCCGTGC	-0.0819
CTCACGAG	-0.266
AAAGGCAT	0.39
GAATACTC	-0.0747
AAGGTATT	0.16
GGCCCAGA	-0.411
ATGGGAGC	-0.193
CTGAGGTC	-0.255

Sequence	PBM E-score
AATACATT	0.235
CCAGGCCC	-0.101
ATACACTA	0.124
AGAAGGAC	-0.198
AGCAGAAT	0.059
AAGTGCCC	-0.177
CCCTGTTA	0.12
GATCGCAA	-0.129
AAACTGCA	-0.0533
GATAGGCA	0.473
AGGTACCG	0.407
AGAAAGAG	-0.195
CTAGACTA	-0.24
ATTTTTAC	0.34
CGGTACGA	-0.155
AACATGAG	0.277
AGGTAACA	0.357
AGCACAAG	0.0406
CAACATGC	0.345
CTCCGAAC	-0.132
AAAAGGAG	0.0569
AAGAGGCT	-0.222
ATTACGTG	0.383
ATTCCTTA	0.211
ATCCACGG	-0.0193
CCTTGTAA	0.392

Sequence	PBM E-score
CTACATGA	0.361
AGGCACGA	0.491
AACAGGAA	0.416
AGCAAGAA	-0.0228
AACAGGAG	0.0835
ATAACATC	0.21
AGTACATG	0.289
ACTACACA	0.331
CTTGCCGC	-0.231
AAAGGCGC	0.371
CTTTGAAC	-0.158
ACAGCTGT	-0.0347
CTCAGGAA	0.335
AATTGGTA	0.113
ATGTGCTG	0.147
CGCGTTAG	0.187
CGGCAAGC	-0.0333
CGCACTCC	-0.223
AGCGTAAA	0.12
GAAGTACC	0.00084
GGAGCCAA	-0.117
